Experimental data reported in PubChem BioAssay (NCI).
The panel holds about 79,000 compounds, 15% with a hit somewhere; the sample as a whole holds those more often. Rule as the data show it: active = growth inhibition above about 70%; inactive = the rest.

Key:
[1] = NCI Yeast Anticancer Drug Screen. Data for the rad50 strain (AID 155);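 also: 0% = growth of vehicle-only cultures of the same strain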; conditions: S. cerevisiae rad50 strain growth inhibition; at 50.0 µM; active compounds read high
Procedure, shortened: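 Compounds were tested on a yeast strain with an engineered DNA damage repair alteration; the reported value is growth inhibition normalised to vehicle treatment.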

[2] = NCI Yeast Anticancer Drug Screen. Data for the mec2-1 strain (AID 157); conditions: S. cerevisiae mec2-1 strain, at 50.0 µM, active compounds read high
Procedure, shortened: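 Vehicle-treated cultures served as reference for growth inhibition of compound-exposed mec2-1 yeast.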

[3] = NCI Yeast Anticancer Drug Screen. Data for the sgs1 mgt1 strain (AID 161);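 also: 0% = growth of cultures given vehicle only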; conditions: S. cerevisiae sgs1 mgt1 strain, at 50.0 µM, active compounds read high
Procedure, shortened: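 Test agents were incubated with a DNA-repair-mutant yeast strain. Growth was then read and compared against vehicle-treated controls.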

[4] = NCI Yeast Anticancer Drug Screen. Data for the cln2 rad14 strain (AID 165);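 also: 0% = growth equal to vehicle treated cultures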; conditions: S. cerevisiae cln2 rad14 strain, at 50.0 µM, active compounds read high
Procedure, shortened: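 Each compound was tested on cln2 rad14 yeast. Inhibition of growth was calculated against vehicle-exposed controls.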

[5] = NCI Yeast Anticancer Drug Screen. Data for the bub3 strain (AID 167); conditions: S. cerevisiae bub3 mutant strain, at 50.0 µM, active compounds read high
Procedure, shortened: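 Growth of a checkpoint-deficient yeast mutant is measured after compound exposure. Values represent inhibition relative to vehicle.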

[6] = NCI Yeast Anticancer Drug Screen. Data for the mlh1 rad18 strain (AID 175); conditions: S. cerevisiae mlh1 rad18 strain growth inhibition; at 50.0 µM; active compounds read high
Procedure, shortened: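 Vehicle-treated cultures served as the reference for growth inhibition in a yeast strain carrying DNA damage repair alterations exposed to each compound.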

Measured: growth inhibition

C=CCCCCOCOCCOC
inactive: [1] 13.7% | [2] 17.6% | [3] 5.8% | [4] 0.5% | [5] 0.15% | [6] -28.4%

CC1(c2nc3ccccc3[nH]2)CCC(C(=O)O)C(C)(C)O1 (stereo not given)
inactive: [1] 1.75% | [2] -11.2% | [3] -18.4% | [4] 15.6% | [5] -19.6% | [6] -32.9%

CC(C)(C)SC1C(O)C(CO)OC1n1ccc(Nc2ccccc2)nc1=O (stereo not given)
inactive: [1] -17.9% | [2] 10.8% | [3] -24.6% | [4] -15.8% | [5] 1.55% | [6] 4.65%

COc1ccccc1NC=O
inactive: [1] -1.5% | [2] -25.1% | [3] -3.65% | [4] 16.8% | [5] -7.4% | [6] 2.55%

CC(=O)Oc1cc(Oc2c(OC(C)=O)cc(Oc3c(OC(C)=O)cc(OC(C)=O)c(OC(C)=O)c3OC(C)=O)cc2OC(C)=O)cc(OC(C)=O)c1OC(C)=O
inactive: [1] 6.15% | [2] 3.1% | [3] 13.2% | [4] 4.5% | [5] 15.4% | [6] 10.4%

c1ccc2cc(-c3csc4ccccc34)ccc2c1
inactive: [1] 12.8% | [2] -16.4% | [3] 17.1% | [4] -8.05% | [5] 15.4% | [6] 9.15%

CCOC(=O)C(N)CSSCC(N)C(=O)OCC (stereo not given)
inactive: [1] 5.55% | [2] -3.35% | [3] -4.4% | [4] -11.6% | [5] 8.95% | [6] -4.85%

O=C(NC1CC1)C1CC1
inactive: [1] -20.2% | [2] -12.8% | [3] -1.45% | [4] -17.4% | [5] 1.7% | [6] -1.35%

CSc1nc(-c2ccc(Cl)cc2)c(C#N)c(=O)n1C1OC(COC(C)=O)C(OC(C)=O)C(OC(C)=O)C1OC(C)=O (stereo not given)
inactive: [1] -0.55% | [2] -5.75% | [3] 16.6% | [4] 21.2% | [5] -36% | [6] 23.2%

CCC(CC)CCC(=O)CC(C)C
inactive: [1] 23.9% | [2] -3.5% | [3] -15.6% | [4] 5.5% | [5] -19% | [6] 7.1%

CC(=O)c1cc2c(cc1C(C)C)CC[C@H]1[C@](C)(C#N)CCC[C@]21C
inactive: [1] 1% | [2] -1.15% | [3] 1.25% | [4] -26.6% | [5] 15.9% | [6] 31.3%

Cc1nc(N)[nH]c(=O)c1CCCNC(=O)c1cccc([N+](=O)[O-])c1
inactive: [1] -1.55% | [2] 2.65% | [3] 11.4% | [4] -4.7% | [5] 30.5% | [6] 18.6%

O=c1c(C(c2ccc(Cl)cc2)c2c(O)c3ccccc3n(-c3ccccc3)c2=O)c(O)c2ccccc2n1-c1ccccc1
inactive: [1] -12.9% | [2] -0.65% | [3] -9.95% | [4] -12.4% | [5] -0.8% | [6] -3.4%

CN1C(=O)N(C)C2(CCN(CC(CC3OCCO3)c3ccc(F)cc3)CC2)C1=O (stereo not given)
inactive: [1] -15.8% | [2] 7.85% | [3] 0.4% | [4] 2.5% | [5] -6.8% | [6] -1.55%

CCC/C=N/NS(=O)(=O)c1ccc(C)cc1
inactive: [1] 32.1% | [2] 15.7% | [3] 30.8% | [4] 11.8% | [5] -29.9% | [6] 12.6%

c1cc(C[S+]2CCCC2)ccc1C[S+]1CCCC1
inactive: [1] -17.9% | [2] -30.9% | [3] -32% | [4] -21.1% | [5] -12.4% | [6] -22.3%

Nc1cccc(Nc2nc3ccccc3nc2NS(=O)(=O)c2ccccc2)c1
inactive: [1] 18.5% | [2] 22.6% | [3] 14.6% | [4] -11.3% | [5] -2.5% | [6] -9.1%

CCCCOCCOC(=O)CCCCCC1C=CCCC1 (stereo not given)
inactive: [1] 10.8% | [2] 8.4% | [3] 8.65% | [4] -18.6% | [5] -8.35% | [6] 4.95%

O=S1c2ccccc2N=C(c2cccc3ccccc23)CC1c1cccc2ccccc12 (stereo not given)
inactive: [1] 56.4% | [2] 38.8% | [3] 52.5% | [4] 23.8% | [5] 58.1% | [6] 41%

CCC1(C#N)N=C(c2ccccc2)c2ccccc2N1C(=O)OC (stereo not given)
inactive: [1] 5.7% | [2] -1.9% | [3] 17.8% | [4] -28.9% | [5] -35.5% | [6] 18.1%
